In PubChem BioAssay AID1159580 (chemical genetic matrix, 2015):
Hit rate of the full screen: of about 5,500 compounds, about 2,000 (36%) were called active. Roughly 18% stayed inconclusive and do not appear here. Cut-off read from the data, not from the text of the source: active = normalized growth mostly below about 0.91 (no sharp cut-off); inconclusive = no clear call, values can overlap the other calls; inactive = mostly above about 0.92. The list shows a part of the results.

Experiment: chemical genetic growth profiling, strain panel (AID 1159580);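 note: tested at 20 µM; growth read once vehicle control cultures reached saturation at 30 °C; 1 = growth at the plate median or of vehicle wells; lower values mean less growth of the strain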
Conditions: S. cerevisiae deletion strains, growth OD

Measured: normalized growth

CCCCCCCCCCCCCCCCOP(=O)([O-])OCC[N+](C)(C)C
active: locus YAL021C, strain ccr4, active compounds read low 0.0619 | locus YAL026C, strain drs2, active compounds read low 0.0625 | locus YAL030W, strain snc1, active compounds read low 0.0575 | locus YBL061C, strain skt5, active compounds read low 0.0614 | locus YBR009C, strain hhf1, active compounds read low 0.0673 | locus YBR023C, strain chs3, active compounds read low 0.0636 | locus YBR171W, strain sec66, active compounds read low 0.0767 | locus YBR231C, strain swc5, active compounds read low 0.0637 | locus YBR279W, strain paf1, active compounds read low 0.0644 | locus YCL011C, strain gbp2, active compounds read low 0.0569 | locus YCL016C, strain dcc1, active compounds read low 0.0649 | locus YCL061C, strain MRC1, active compounds read low 0.0638 | locus YCL069W, strain vba3, active compounds read low 0.0585 | locus YCR088W, strain abp1, active compounds read low 0.0589 | locus YDL005C, strain med2, active compounds read low 0.0739 | locus YDL040C, strain nat1, active compounds read low 0.062 | locus YDR001C, strain nth1, active compounds read low 0.0559 | locus YDR069C, strain doa4, active compounds read low 0.0612 | locus YDR137W, strain rgp1, active compounds read low 0.105 | locus YDR159W, strain sac3, active compounds read low 0.0874 | locus YDR195W, strain ref2 0.133 | locus YDR297W, strain sur2, active compounds read low 0.0626 | locus YDR334W, strain swr1, active compounds read low 0.0607 | locus YDR335W, strain msn5, active compounds read low 0.0579 | locus YDR392W, strain spt3, active compounds read low 0.0822 | locus YEL003W, strain gim4, active compounds read low 0.0548 | locus YEL037C, strain rad23, active compounds read low 0.0549 | locus YEL061C, strain CIN8 (second series), active compounds read low 0.0587 | locus YER015W, strain faa2, active compounds read low 0.0638 | locus YER016W, strain bim1, active compounds read low 0.0622 | locus YER111C, strain swi4, active compounds read low 0.0695 | locus YER155C, strain BEM2 (second series), active compounds read low 0.0842 | locus YFR010W, strain ubp6, active compounds read low 0.0648 | locus YGL167C, strain pmr1, active compounds read low 0.0766 | locus YGL173C, strain kem1, active compounds read low 0.082 | locus YGL227W, strain vid30, active compounds read low 0.0637 | locus YGL240W, strain doc1, active compounds read low 0.0747 | locus YGL253W, strain hxk2, active compounds read low 0.0509 | locus YHR013C, strain ard1, active compounds read low 0.14 | locus YHR027C, strain rpn1, active compounds read low 0.0701 | locus YHR142W, strain chs7, active compounds read low 0.0698 | locus YJL092W, strain hpr5, active compounds read low 0.0564 | locus YJL095W, strain BCK1 (second series), active compounds read low 0.0584 | locus YJL115W, strain asf1, active compounds read low 0.0702 | locus YJL129C, strain trk1, active compounds read low 0.0808 | locus YJL154C, strain vps35, active compounds read low 0.0578 | locus YJL164C, strain tpk1, active compounds read low 0.0591 | locus YJL166W, strain qcr8, active compounds read low 0.061 | locus YKL160W, strain elf1, active compounds read low 0.0625 | locus YKR026C, strain gcn3, active compounds read low 0.0625 | locus YKR091W, strain srl3, active compounds read low 0.072 | locus YLL001W, strain dnm1, active compounds read low 0.0583 | locus YLL026W, active compounds read low 0.0591 | locus YLL041C, strain sdh2, active compounds read low 0.058 | locus YLR027C, strain aat2, active compounds read low 0.0551 | locus YLR221C, strain rsa3, active compounds read low 0.0588 | locus YLR258W, strain gsy2, active compounds read low 0.0598 | locus YLR262C, strain YPT6 (second series), active compounds read low 0.0755 | locus YLR320W, strain mms22, active compounds read low 0.0754 | locus YLR342W, strain FKS1, active compounds read low 0.0648 | locus YLR357W, strain rsc2, active compounds read low 0.121 | locus YLR370C, strain arc18, active compounds read low 0.062 | locus YLR384C, strain iki3, active compounds read low 0.0585 | locus YML120C, strain ndi1, active compounds read low 0.0597 | locus YMR058W, strain fet3, active compounds read low 0.0574 | locus YMR125W, strain sto1, active compounds read low 0.075 | locus YMR129W, active compounds read low 0.0586 | locus YMR205C, strain PFK2, active compounds read low 0.0871 | locus YMR231W, strain pep5, active compounds read low 0.173 | locus YNL071W, strain lat1, active compounds read low 0.0608 | locus YNL209W, strain ssb2, active compounds read low 0.0625 | locus YNL248C, strain rpa49, active compounds read low 0.0698 | locus YNL322C, strain KRE1 (second series), active compounds read low 0.0641 | locus YNR049C, strain mso1, active compounds read low 0.0585 | locus YOR001W, strain rrp6, active compounds read low 0.0712 | locus YOR070C, strain gyp1, active compounds read low 0.0615 | locus YOR080W, strain dia2, active compounds read low 0.0657 | locus YOR083W, strain WHI5, active compounds read low 0.0753 | locus YOR106W, strain vam3, active compounds read low 0.0675 | locus YOR265W, strain rbl2, active compounds read low 0.0614 | locus YOR270C, strain vph1, active compounds read low 0.093 | locus YOR290C, strain snf2, active compounds read low 0.069 | locus YPL051W, strain arl3, active compounds read low 0.0646 | locus YPL078C, strain atp4, active compounds read low 0.0596 | locus YPL106C, strain sse1, active compounds read low 0.0983 | locus YPL240C, strain hsp82, active compounds read low 0.0574
inactive: locus YHR030C, strain SLT2, active compounds read low 0.971 | locus YHR079C, strain IRE1, active compounds read low 0.967 | locus YJL095W, strain BCK1, active compounds read low 0.985 | locus YJR066W, strain TOR1, active compounds read low 0.915 | locus YLR113W, strain HOG1, active compounds read low 1.07 | locus YNL183C, strain NPR1, active compounds read low 0.912 | locus YOR231W, strain MKK1, active compounds read low 0.953 | locus YPL256C, strain CLN2, active compounds read low 1.01

CCCCCCCCCCCCCCCCCCOC[C@H](COP(=O)([O-])OCC[N+](C)(C)C)OC
inactive: locus YAL013W, strain DEP1, active compounds read low 1 | locus YAL040C, strain CLN3, active compounds read low 1.04 | locus YCL061C, strain MRC1 (second series), active compounds read low 1.02 | locus YDR363W, strain ESC2, active compounds read low 0.992 | locus YER002W, strain NOP16, active compounds read low 1.04 | locus YMR263W, strain SAP30, active compounds read low 0.998 | locus YMR307W, strain GAS1, active compounds read low 1 | locus YNL153C, strain GIM3, active compounds read low 0.997 | locus YNL175C, strain NOP13, active compounds read low 1.05 | locus YNL197C, strain WHI3, active compounds read low 1.01 | locus YNL224C, strain SQS1, active compounds read low 1.04 | locus YNL322C, strain KRE1, active compounds read low 0.988 | locus YOR083W, strain WHI5 (second series), active compounds read low 1.02
